NIH3T3 tox: NIH 3T3 cell cytotoxicity. NIH 3T3 viability, CellTiter-Glo ATP luminescence, 48-72 h. Potency, µM (top dose mostly 96.7 µM), usual class: inhibitors. 94,000 compounds, 4.3% hits. AID 1345082; also: nearly all actives have a fitted effect of over 55% in size
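Mouse fibroblast NIH 3T3 cells, 400 per well, received compound via pintool and were incubated for 48 or 72 hr prior to CellTiter-Glo ATP luminescence measurement.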
Luciferase inh: Photinus pyralis luciferase inhibition; purified P. pyralis luciferase, luminescence, biochemical; Potency, µM (series often up to 115 µM), hits mostly inhibitors; 76,000 compounds, 2.5% hits; also: nearly all actives have a fitted effect of over 65% in size
Target sequence (P08659 whole entry, looked up): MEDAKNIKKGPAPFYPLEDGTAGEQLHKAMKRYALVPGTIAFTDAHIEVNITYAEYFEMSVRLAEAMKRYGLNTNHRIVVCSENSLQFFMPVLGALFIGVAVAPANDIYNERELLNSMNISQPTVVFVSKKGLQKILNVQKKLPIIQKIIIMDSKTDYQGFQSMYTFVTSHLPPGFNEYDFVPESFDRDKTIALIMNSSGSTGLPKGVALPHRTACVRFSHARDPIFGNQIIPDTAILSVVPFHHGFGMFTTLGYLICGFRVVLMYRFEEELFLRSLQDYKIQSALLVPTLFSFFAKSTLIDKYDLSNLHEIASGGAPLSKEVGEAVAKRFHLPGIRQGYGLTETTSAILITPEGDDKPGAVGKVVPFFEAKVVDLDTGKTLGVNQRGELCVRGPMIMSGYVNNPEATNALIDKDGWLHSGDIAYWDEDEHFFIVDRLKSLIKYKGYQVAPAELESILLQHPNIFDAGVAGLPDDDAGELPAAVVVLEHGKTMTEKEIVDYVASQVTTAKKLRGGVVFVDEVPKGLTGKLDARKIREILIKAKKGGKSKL
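Purified 10nM P. pyralis luciferase with 10uM D-luciferin and 10uM ATP in 50mM Tris acetate pH 7.5, 10mM Mg acetate, 0.01% Tween-20, 0.05% BSA. qHTS titration; luminescence read by CCD imager.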
hNpr1 antagonist: human Npr1 receptor antagonism. HEK293 hNpr1 GloSensor cGMP, ANP-stimulated luminescence. Potency, µM (series often up to 46.3 µM), most hits filed as inhibitors. 76,000 compounds, 1.6% hits. AID 1347048; calls by dose curve; also: nearly all actives have a fitted effect of over 60% in size
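HEK293 cells stably expressing human Npr1 and cGMP GloSensor pGS-40F, loaded 2 h with 2% GloSensor reagent, given compound 30 min at room temperature. Luminescence read before and 20 min after 0.1 nM hNppA.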
HEK cytotox: HEK 293 cell cytotoxicity. HEK 293 viability, ATP luminescence (CellTiter-Glo), 48-72 h. Potency, µM (titrated, usually from 115 µM), hits mostly inhibitors. 94,000 compounds, 6.6% hits; also: nearly all actives have a fitted effect of over 60% in size
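ATP-coupled CellTiter-Glo luminescence served as viability read-out, recorded 10 min after reagent addition at room temperature. HEK 293 cells, 250 cells/well, had been incubated with pintool-transferred compound for 48 or 72 hr at 37 degree Celsius.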
Of the large screens only hits and unclear results are named; the others gave an inactive call. A selection: hits, their analogues and other compounds. The true share with any hit is near 11%. Unless noted, calls follow the shape of the dose curve; as a rule, active = well fitted curve in the direction sought with a large enough effect; inconclusive = small, poorly fitted or top-dose-only effect, or another doubt; inactive = no such curve, though single readings can be large; an effect the other way counts as inactive or inconclusive.

O=C(NC1CC1)c1ccc2nnc(C3CCCC3)n2c1	none (no result: Luciferase inh, hNpr1 antagonist)
Cc1nc(C2CC(O)C2)cc(N2CCN(c3ccc(F)c(Cl)c3)CC2)n1 (stereo not drawn)	NIH3T3 tox inconclusive, hNpr1 antagonist inconclusive, HEK cytotox 18µM
CN1CCC(NC(=O)c2cccc3c2CCN3C(=O)Nc2ccccc2)CC1	NIH3T3 tox inconclusive, Luciferase inh 22µM
CCc1ccc(CNC(=O)CCC2CCCN(S(=O)(=O)c3ccccc3C)C2)cc1 (stereo not drawn)	NIH3T3 tox inconclusive, HEK cytotox 40µM
CC(C)C[C@@H]1N[C@H](C(=O)N2CCN(C)CC2)Cc2cn(Cc3ccccn3)c3cccc1c23	NIH3T3 tox inconclusive, HEK cytotox inconclusive
O=C(Cc1ccc2c(c1)OCO2)NCc1cccnc1N1CCOCC1	Luciferase inh 28µM
COc1ccc(-n2nc3n(c2=O)CCN(C(=O)c2ccc(C(F)(F)F)cc2)C3)cc1	NIH3T3 tox 32µM (no result: Luciferase inh, hNpr1 antagonist)
COc1ccc(-n2cc(CN3CCN(C)C(C)C3)c(-c3cccc(F)c3)n2)cc1 (stereo not drawn)	NIH3T3 tox 31.6µM, Luciferase inh inconclusive, HEK cytotox 35.5µM
O=C(CCCN1C(=O)COc2ccc(C(=O)COc3cccc(Cl)c3)cc21)NCC1CC1	HEK cytotox inconclusive
CCOc1ccc(C(C)NC(=O)C2CCCN(c3cnc4nccnc4c3)C2)cc1 (stereo not drawn)	HEK cytotox inconclusive
COc1ccccc1-c1cnc2n[nH]c(-c3ccccc3)c2n1	NIH3T3 tox 79µM, HEK cytotox inconclusive
c1cncc(-c2cc3c(cn2)CN(Cc2ccncc2)CCN3)c1	HEK cytotox inconclusive
Cc1nn2c(c1-c1ccccc1N1CCCC1)N(C(=O)c1ccc(F)cc1)CCC2	NIH3T3 tox inconclusive, HEK cytotox 71µM
CCCCc1ccc(NC(=O)CN2C(=O)NC(c3ccc(Cl)cc3)C3=C2COC3=O)cc1 (stereo not drawn)	NIH3T3 tox 20µM, HEK cytotox 20µM
Cn1cccc1CN1C[C@@H](CO)[C@H](NC(=O)c2ccccc2)C1	none
O=S(=O)(c1ccccc1)N1CCCC(c2nc(CCOCC3CC3)no2)C1 (stereo not drawn)	HEK cytotox inconclusive (no result: Luciferase inh, hNpr1 antagonist)
CC1Oc2ccc(NC(=O)c3ccc(F)cc3)cc2CN(Cc2ccccc2F)C1=O (stereo not drawn)	NIH3T3 tox inconclusive, HEK cytotox 44.7µM
CC1Oc2ccc(NC(=O)c3ccc(Cl)cc3)cc2CN(C(C)C)C1=O (stereo not drawn)	NIH3T3 tox 39.8µM, hNpr1 antagonist inconclusive, HEK cytotox inconclusive
COc1ccc(C(=O)N2C[C@@H](F)[C@@H](OCc3nc4ccc(F)cc4[nH]3)C2)cc1	Luciferase inh 40µM, HEK cytotox inconclusive
CCc1cccc(NC(=O)Cn2c(-c3ccc(Cl)cc3)nc(C)c(CCO)c2=O)c1	HEK cytotox inconclusive
O=C(O)CCC(=O)N[C@H]1CCN2C(=O)c3cc(/C=C/c4ccccc4)ccc3NC(=O)[C@H]12	Luciferase inh inconclusive
C[S+](=O)([O-])c1ccc(-c2nc(C(=O)NCc3ccc(F)cc3)n3ccccc23)cc1	none (no result: Luciferase inh, hNpr1 antagonist)
COc1ccc(-c2ccc3ncn(C)c(=O)c3n2)cc1OC	NIH3T3 tox 35.5µM, HEK cytotox inconclusive
COC(=O)N1CCC(C(=O)N2CCC(c3nc4ccncc4[nH]3)C2)CC1 (stereo not drawn)	none (no result: Luciferase inh, hNpr1 antagonist)
COCCn1ccc2c(C3=CCOCC3)nc(-c3cccc(C(N)=O)c3)cc21	NIH3T3 tox 25µM, HEK cytotox inconclusive
CCN1c2cc(C(=O)Nc3ccc(F)cc3)ccc2C(=O)N2CCCCC21 (stereo not drawn)	NIH3T3 tox inconclusive, HEK cytotox inconclusive
CCOc1cc(C(=O)NC2CCN(c3cc(-c4ccccc4)[nH]n3)C2)cc(OCC)c1OCC (stereo not drawn)	NIH3T3 tox inconclusive, HEK cytotox inconclusive
O=C(NCc1ccccc1)C1=NO[C@@H]2CN(Cc3ccc(O)c(Cl)c3)C[C@H]12	NIH3T3 tox inconclusive, HEK cytotox 71µM
CC(C)C[C@@H]1N[C@H](C(=O)NCc2cccs2)Cc2c[nH]c3cccc1c23	NIH3T3 tox 40µM, HEK cytotox 40µM
Cc1ccc(-c2cn3c(n2)CO[C@@H](CNC(=O)c2ccc(Cl)cc2)C3)cc1	NIH3T3 tox inconclusive, Luciferase inh 40µM, hNpr1 antagonist inconclusive, HEK cytotox inconclusive

Screening data as filed in PubChem BioAssay.
